Assay results reported in PMC7862700, “An all-to-all approach to the identification of sequence-specific readers for epigenetic DNA modifications on cytosine”.

What was measured:
Experiment in all cases: DAPPL (digital affinity profiling via proximity ligation, sequencing); 10 mM Tris-HCl pH 7.5, 50 mM NaCl, 1 mM DTT, 4% glycerol, room temperature, 30 min; GST-TFs on glutathione beads, 16-mer random dsDNA library, 0.1% formaldehyde crosslink after washing; high values mean tight binding
FEV = target: T1, FEV (Homo sapiens, UniProt Q99581 1-238); details: protein: recombinant; tags: N-terminal GST; dsDNA, one strand shown
T1 sequence: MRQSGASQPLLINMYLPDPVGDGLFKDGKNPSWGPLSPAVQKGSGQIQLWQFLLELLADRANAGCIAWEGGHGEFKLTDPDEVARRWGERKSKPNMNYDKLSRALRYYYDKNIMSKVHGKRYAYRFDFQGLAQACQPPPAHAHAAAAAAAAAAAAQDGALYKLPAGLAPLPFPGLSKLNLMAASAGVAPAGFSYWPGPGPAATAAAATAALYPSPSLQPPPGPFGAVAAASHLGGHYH
Procedure, shortened: (§1)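 Sequencing on an Illumina NextSeq500 followed washing, crosslinking with 0.1% formaldehyde, proximity ligation (BsaI/T4 ligase, 1 h, 37 °C) and PCR amplification of pools that had been incubated for 30 min at room temperature with 200 nmole of a random double-stranded 16-mer DNA library in Tris/NaCl/DTT/glycerol buffer. Each pool held DNA-barcoded human transcription factors, expressed in yeast as GST fusions and captured on glutathione beads, plus a tag-only sample. Binding signal is a hexamer's read frequency for a factor divided by its frequency in the tag-only sample.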

ETV5 = ETV5 (Homo sapiens, UniProt P41161 1-510); details: protein: recombinant; tags: N-terminal GST; dsDNA, one strand shown
Procedure, shortened: as §1

HSF1 = HSF1 (Homo sapiens, UniProt Q00613 1-529); details: protein: recombinant; tags: N-terminal GST; chain copies: 3; dsDNA, one strand shown
Procedure, shortened: as §1

SPIC = target: T2, SPIC (Homo sapiens, UniProt Q8N5J4 1-248); details: protein: recombinant; tags: N-terminal GST; dsDNA, one strand shown
T2 sequence: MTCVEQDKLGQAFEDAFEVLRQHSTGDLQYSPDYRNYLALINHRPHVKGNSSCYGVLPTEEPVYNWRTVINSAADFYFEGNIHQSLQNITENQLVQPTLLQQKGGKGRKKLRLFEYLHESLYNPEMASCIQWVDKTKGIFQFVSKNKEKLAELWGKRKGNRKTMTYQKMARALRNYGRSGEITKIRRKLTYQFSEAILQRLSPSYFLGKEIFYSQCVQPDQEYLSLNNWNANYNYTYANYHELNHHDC
Procedure, shortened: as §1

ELF4 = ELF4 (Homo sapiens, UniProt Q99607 1-663); details: protein: recombinant; tags: N-terminal GST; dsDNA, one strand shown
Procedure, shortened: as §1

ELK4 = target: T3, ELK4 (Homo sapiens, UniProt P28324-2 1-405); details: protein: recombinant; tags: N-terminal GST; dsDNA, one strand shown
T3 sequence: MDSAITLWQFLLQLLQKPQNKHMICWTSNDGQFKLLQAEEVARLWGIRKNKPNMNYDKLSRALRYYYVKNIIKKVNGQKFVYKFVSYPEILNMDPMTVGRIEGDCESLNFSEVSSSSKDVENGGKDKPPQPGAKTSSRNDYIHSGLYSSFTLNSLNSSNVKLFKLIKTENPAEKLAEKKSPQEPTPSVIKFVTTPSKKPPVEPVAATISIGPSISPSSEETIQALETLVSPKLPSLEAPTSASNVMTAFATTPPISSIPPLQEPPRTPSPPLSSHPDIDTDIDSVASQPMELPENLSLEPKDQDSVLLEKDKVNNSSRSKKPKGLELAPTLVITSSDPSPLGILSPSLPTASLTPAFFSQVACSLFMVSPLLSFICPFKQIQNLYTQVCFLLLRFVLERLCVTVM
Procedure, shortened: as §1

ETV2 = target: T4, ETV2 (Homo sapiens, UniProt O00321 1-342); details: protein: recombinant; tags: N-terminal GST; dsDNA, one strand shown
T4 sequence: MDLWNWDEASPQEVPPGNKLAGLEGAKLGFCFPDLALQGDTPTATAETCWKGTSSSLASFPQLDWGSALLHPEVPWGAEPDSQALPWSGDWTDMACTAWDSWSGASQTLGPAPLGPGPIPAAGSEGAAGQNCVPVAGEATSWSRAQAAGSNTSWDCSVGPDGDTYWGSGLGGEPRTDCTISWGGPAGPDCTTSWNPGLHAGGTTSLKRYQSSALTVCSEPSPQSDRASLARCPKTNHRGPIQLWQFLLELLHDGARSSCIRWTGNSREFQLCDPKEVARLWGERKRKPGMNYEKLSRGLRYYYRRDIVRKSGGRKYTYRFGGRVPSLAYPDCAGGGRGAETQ
Procedure, shortened: as §1

ELF3 = target: T5, ELF3 (Homo sapiens, UniProt P78545 1-371); details: protein: recombinant; tags: N-terminal GST; dsDNA, one strand shown
T5 sequence: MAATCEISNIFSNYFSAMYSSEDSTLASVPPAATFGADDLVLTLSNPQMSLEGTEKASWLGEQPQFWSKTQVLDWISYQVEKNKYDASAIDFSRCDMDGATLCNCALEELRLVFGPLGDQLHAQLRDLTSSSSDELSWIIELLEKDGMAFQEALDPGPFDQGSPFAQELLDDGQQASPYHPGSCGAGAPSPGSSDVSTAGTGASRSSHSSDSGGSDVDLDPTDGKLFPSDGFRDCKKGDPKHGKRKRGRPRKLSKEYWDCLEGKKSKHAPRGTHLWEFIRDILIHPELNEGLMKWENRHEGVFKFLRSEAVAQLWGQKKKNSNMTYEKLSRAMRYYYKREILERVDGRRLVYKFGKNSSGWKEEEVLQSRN
Procedure, shortened: as §1

ETV1 = ETV1 (Homo sapiens, UniProt P50549 1-477); details: protein: recombinant; tags: N-terminal GST; dsDNA, one strand shown
Procedure, shortened: as §1

ERF = target: T6, ERF (Homo sapiens, UniProt P50548 1-548); details: protein: recombinant; tags: N-terminal GST; dsDNA, one strand shown
T6 sequence: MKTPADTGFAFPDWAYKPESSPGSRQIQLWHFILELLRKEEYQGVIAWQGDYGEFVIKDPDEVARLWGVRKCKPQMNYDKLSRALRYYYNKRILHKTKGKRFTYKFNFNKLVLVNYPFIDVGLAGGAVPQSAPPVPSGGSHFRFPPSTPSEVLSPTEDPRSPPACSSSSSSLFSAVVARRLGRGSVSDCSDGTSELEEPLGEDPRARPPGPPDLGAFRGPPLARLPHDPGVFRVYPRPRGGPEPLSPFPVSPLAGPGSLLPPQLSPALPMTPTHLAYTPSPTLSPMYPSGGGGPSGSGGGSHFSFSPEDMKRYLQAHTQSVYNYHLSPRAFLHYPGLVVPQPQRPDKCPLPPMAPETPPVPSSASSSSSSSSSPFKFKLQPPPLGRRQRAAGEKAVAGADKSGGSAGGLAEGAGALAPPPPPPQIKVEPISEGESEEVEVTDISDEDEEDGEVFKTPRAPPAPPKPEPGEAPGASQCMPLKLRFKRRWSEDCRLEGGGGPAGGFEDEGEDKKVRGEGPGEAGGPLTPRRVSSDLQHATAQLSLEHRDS
Procedure, shortened: as §1

ETV3L = target: T7, ETV3L (Homo sapiens, UniProt Q6ZN32 1-361); details: protein: recombinant; tags: N-terminal GST; dsDNA, one strand shown
T7 sequence: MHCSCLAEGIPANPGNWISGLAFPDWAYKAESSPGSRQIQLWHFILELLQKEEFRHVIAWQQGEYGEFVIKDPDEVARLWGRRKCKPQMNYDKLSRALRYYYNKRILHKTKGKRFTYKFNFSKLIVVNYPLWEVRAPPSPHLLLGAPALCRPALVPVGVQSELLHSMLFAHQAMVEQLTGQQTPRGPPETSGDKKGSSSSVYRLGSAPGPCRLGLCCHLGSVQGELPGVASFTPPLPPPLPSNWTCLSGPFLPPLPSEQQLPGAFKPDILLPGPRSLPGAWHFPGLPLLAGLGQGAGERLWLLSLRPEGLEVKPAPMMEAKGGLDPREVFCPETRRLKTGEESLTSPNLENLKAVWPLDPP
Procedure, shortened: as §1

ETS2 = target: T8, ETS2 (Homo sapiens, UniProt P15036 1-469); details: protein: recombinant; tags: N-terminal GST; dsDNA, one strand shown
T8 sequence: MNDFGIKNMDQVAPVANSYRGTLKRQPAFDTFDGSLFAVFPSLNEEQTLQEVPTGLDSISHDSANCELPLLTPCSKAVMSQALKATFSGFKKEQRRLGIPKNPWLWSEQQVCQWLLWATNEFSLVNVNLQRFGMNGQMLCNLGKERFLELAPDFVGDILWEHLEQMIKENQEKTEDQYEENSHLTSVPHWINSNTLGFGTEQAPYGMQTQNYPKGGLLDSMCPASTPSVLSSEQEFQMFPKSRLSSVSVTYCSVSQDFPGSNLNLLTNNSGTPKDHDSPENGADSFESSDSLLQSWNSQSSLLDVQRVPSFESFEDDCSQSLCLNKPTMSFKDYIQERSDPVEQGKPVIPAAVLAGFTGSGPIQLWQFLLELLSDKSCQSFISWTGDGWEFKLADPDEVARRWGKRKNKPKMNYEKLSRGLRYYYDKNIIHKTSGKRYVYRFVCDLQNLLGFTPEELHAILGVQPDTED
Procedure, shortened: as §1

SPDEF = target: T9, SPDEF (Homo sapiens, UniProt O95238 1-335); details: protein: recombinant; tags: N-terminal GST; dsDNA, one strand shown
T9 sequence: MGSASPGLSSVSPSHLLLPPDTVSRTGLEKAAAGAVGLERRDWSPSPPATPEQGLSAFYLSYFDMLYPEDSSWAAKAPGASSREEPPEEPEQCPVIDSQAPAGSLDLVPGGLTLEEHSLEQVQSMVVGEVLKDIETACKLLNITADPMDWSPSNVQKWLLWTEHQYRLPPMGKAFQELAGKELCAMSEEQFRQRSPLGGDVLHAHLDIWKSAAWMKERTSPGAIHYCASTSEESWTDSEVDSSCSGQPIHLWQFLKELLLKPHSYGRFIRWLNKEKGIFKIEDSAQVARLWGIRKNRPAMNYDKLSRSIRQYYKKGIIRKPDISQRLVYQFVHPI
Procedure, shortened: as §1

ETV7 = target: T10, ETV7 (Homo sapiens, UniProt Q9Y603 1-341); details: protein: recombinant; tags: N-terminal GST; dsDNA, one strand shown
T10 sequence: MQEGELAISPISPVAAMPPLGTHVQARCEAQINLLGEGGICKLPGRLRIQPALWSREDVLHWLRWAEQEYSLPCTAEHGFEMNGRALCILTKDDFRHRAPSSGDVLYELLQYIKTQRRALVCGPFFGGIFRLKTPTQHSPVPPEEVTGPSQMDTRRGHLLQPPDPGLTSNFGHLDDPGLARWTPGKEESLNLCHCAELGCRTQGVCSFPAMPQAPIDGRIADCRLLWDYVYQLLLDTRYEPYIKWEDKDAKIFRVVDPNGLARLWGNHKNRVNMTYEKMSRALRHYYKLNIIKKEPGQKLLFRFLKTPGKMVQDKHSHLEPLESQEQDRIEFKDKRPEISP
Procedure, shortened: as §1

ELF5 = target: T11, ELF5 (Homo sapiens, UniProt Q9UKW6-2 1-255); details: protein: recombinant; tags: N-terminal GST; dsDNA, one strand shown
T11 sequence: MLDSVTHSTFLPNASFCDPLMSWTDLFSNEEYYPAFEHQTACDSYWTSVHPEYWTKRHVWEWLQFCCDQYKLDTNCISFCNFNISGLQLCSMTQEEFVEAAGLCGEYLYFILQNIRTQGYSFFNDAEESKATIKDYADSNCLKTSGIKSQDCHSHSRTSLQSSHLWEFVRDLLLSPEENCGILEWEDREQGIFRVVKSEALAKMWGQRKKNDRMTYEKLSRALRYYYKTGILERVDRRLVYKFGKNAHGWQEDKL
Procedure, shortened: as §1

ETV3 = target: T12, ETV3 (Homo sapiens, UniProt P41162-2 1-143); details: protein: recombinant; tags: N-terminal GST; dsDNA, one strand shown
T12 sequence: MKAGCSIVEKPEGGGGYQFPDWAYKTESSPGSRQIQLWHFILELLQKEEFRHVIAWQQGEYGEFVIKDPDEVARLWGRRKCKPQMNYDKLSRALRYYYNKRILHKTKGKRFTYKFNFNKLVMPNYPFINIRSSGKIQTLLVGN
Procedure, shortened: as §1

ETV6 = ETV6 (Homo sapiens, UniProt P41212 1-452); details: protein: recombinant; tags: N-terminal GST; dsDNA, one strand shown
Procedure, shortened: as §1

Chain of ETV6 (P41212 whole entry): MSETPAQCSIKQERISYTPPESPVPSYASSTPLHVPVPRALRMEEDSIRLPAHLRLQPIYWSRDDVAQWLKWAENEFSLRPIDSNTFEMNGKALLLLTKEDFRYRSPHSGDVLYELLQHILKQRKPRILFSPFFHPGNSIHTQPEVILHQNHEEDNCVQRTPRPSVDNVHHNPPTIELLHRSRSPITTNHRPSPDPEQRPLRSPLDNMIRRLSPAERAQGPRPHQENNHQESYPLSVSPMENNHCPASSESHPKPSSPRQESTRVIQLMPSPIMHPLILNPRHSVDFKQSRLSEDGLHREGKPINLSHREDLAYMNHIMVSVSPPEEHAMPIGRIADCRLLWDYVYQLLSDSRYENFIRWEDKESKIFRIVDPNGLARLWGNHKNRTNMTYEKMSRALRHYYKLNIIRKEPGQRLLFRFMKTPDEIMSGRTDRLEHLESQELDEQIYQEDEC
Chain of ELF4 (Q99607 whole entry): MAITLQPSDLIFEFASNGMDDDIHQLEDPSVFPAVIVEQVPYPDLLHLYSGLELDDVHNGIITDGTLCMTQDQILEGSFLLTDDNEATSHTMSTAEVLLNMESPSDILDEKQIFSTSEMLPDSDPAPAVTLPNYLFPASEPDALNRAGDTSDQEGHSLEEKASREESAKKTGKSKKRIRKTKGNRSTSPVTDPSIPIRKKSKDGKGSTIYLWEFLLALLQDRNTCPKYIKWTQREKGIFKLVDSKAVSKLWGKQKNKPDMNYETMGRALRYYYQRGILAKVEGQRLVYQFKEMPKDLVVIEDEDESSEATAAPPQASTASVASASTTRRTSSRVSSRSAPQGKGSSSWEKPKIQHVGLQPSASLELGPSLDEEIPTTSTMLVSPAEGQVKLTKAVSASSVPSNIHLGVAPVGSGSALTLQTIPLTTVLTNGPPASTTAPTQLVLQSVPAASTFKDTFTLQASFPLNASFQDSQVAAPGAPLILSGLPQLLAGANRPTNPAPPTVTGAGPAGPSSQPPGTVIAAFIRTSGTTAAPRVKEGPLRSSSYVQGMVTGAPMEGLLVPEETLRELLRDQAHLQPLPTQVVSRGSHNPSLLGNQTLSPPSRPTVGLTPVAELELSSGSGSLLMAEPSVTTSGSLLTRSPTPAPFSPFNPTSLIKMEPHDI
Chain of HSF1 (Q00613 whole entry): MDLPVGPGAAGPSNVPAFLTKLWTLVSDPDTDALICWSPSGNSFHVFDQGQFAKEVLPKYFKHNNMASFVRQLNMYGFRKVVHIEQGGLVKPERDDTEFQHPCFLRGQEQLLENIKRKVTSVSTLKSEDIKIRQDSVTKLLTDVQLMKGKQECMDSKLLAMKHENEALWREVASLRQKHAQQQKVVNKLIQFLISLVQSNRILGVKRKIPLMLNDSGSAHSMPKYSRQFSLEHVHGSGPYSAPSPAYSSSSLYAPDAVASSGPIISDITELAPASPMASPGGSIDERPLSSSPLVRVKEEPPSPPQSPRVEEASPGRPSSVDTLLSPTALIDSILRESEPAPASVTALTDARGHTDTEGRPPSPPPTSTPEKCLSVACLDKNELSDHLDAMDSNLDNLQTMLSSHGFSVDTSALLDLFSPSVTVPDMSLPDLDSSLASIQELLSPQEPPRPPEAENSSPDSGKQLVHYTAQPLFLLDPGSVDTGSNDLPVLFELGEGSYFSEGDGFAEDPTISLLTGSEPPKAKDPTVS
Chain of ETV1 (P50549 whole entry): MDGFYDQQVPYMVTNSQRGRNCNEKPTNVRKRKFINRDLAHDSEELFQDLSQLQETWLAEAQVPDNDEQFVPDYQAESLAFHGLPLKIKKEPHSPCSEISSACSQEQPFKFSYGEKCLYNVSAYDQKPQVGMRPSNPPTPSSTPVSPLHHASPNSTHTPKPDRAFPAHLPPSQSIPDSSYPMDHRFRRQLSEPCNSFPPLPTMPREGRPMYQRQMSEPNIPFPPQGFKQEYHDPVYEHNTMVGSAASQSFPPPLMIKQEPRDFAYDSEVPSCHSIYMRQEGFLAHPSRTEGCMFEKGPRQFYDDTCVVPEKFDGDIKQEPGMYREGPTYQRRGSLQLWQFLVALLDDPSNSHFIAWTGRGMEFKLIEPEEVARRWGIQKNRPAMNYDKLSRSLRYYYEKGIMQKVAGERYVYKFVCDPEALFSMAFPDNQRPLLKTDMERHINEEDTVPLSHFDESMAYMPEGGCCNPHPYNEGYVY
Chain of ETV5 (P41161 whole entry): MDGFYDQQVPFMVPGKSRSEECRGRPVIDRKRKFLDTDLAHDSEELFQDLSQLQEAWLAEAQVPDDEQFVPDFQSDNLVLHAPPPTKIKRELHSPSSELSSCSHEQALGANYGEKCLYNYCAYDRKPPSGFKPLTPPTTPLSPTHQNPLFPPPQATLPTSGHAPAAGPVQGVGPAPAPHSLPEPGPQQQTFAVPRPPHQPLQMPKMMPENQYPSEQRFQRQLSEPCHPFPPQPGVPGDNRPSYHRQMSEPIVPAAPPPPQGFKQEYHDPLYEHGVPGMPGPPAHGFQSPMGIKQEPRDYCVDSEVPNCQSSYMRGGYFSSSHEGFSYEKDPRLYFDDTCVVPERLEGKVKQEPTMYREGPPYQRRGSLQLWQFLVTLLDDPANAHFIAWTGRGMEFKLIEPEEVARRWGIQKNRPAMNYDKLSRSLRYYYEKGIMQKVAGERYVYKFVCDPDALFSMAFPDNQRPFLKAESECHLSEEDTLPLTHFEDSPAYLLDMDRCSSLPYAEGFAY

## GTTTGA
FEV
  binding signal: 1.13 fold enrichment (6-mer frequency, TF over GST control)
ETV5
  binding signal: 1.19 fold enrichment (6-mer frequency, TF over GST control)
HSF1
  binding signal: 1.03 fold enrichment (6-mer frequency, TF over GST control)
SPIC
  binding signal: 1.25 fold enrichment (6-mer frequency, TF over GST control)
ELF4
  binding signal: 1.13 fold enrichment (6-mer frequency, TF over GST control)
ELK4
  binding signal: 1.28 fold enrichment (6-mer frequency, TF over GST control)
ETV2
  binding signal: 1.22 fold enrichment (6-mer frequency, TF over GST control)
ELF3
  binding signal: 1.15 fold enrichment (6-mer frequency, TF over GST control)
ETV1
  binding signal: 1.2 fold enrichment (6-mer frequency, TF over GST control)
ERF
  binding signal: 1.23 fold enrichment (6-mer frequency, TF over GST control)
ETV3L
  binding signal: 1.11 fold enrichment (6-mer frequency, TF over GST control)
ETS2
  binding signal: 1.26 fold enrichment (6-mer frequency, TF over GST control)
SPDEF
  binding signal: 1.11 fold enrichment (6-mer frequency, TF over GST control)
ETV7
  binding signal: 1.24 fold enrichment (6-mer frequency, TF over GST control)
ELF5
  binding signal: 1.17 fold enrichment (6-mer frequency, TF over GST control)
ETV3
  binding signal: 1.24 fold enrichment (6-mer frequency, TF over GST control)
ETV6
  binding signal: 1.28 fold enrichment (6-mer frequency, TF over GST control)
